# Experimental data taken from PubChem BioAssay (NCATS).
# Records with an inconclusive call do not appear. Where a call stands in place of a potency, no number is given. Active and inactive are the calls of the source. Calls come from the whole dose curve; as a rule, active = well fitted curve in the direction sought with a large enough effect in the signal ratio, with a control signal flat (not every such curve was filed as active); inconclusive = small, poorly fitted or top-dose-only effect, or effect the other way, or a change in a side signal; inactive = no such curve, though single readings can be large or run the other way; the % refers to the signal ratio.
# Biological target: Tyrosine-protein phosphatase non-receptor type substrate 1 (Homo sapiens) + Leukocyte surface antigen CD47 (Homo sapiens) (UniProt P78324+Q08722)
# Sequence (P78324 whole entry, looked up): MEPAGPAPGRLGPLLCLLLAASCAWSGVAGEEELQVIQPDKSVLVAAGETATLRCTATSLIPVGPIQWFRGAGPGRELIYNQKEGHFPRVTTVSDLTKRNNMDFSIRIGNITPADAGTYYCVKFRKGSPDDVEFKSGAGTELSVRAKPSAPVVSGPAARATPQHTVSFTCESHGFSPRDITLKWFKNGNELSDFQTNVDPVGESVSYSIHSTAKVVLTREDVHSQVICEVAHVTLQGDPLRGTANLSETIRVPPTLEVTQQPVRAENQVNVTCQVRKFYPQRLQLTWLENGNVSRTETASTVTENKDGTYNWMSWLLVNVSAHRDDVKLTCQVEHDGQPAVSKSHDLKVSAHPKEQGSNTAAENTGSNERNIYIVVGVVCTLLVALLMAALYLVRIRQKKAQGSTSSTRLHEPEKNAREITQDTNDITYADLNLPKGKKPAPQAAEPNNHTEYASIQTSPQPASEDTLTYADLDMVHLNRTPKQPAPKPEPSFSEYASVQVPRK
# Sequence (Q08722 whole entry, looked up): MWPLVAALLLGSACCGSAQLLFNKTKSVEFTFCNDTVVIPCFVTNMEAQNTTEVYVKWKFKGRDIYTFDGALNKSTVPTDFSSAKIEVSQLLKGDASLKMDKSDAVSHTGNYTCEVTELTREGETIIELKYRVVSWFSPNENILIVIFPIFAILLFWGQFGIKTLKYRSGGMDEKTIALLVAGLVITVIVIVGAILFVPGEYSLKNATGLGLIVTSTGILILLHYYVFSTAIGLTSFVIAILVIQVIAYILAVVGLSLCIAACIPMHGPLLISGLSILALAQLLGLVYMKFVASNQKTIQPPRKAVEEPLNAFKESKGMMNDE
# Test: CD47-SIRPalpha protein protein interaction - LANCE assay qHTS validation (AID 1347057)
# Conditions: Recombinant CD47-His / biotin-SIRPalpha, TR-FRET ratio; series mostly up to 38.3 µM
# Source text: SIRPalpha is a myeloid cell expressed immunomodulatory receptor that binds the tumor expressed immune checkpoint CD47. Therapeutic disruption of this interaction leads to immune-mediated tumor rejection. This assay was used to quantitate CD47-SIRPalpha binding biochemically and evaluate chemical libraries for novel CD47-SIRPalpha inhibitors. To recapitulate the biological interaction of CD47 and SIRPalpha, we designed expression constructs to produce their recombinant, soluble, extracellular interaction domains. CD47 was produced with an N-terminal 6His tag. SIRPalpha was produced with an N-terminal Avi-Tag for site-specific biotin incorporation. The CD47-SIRPalpha interaction was measured by TR-FRET using affinity tag linked reagents (anti-6His-Eu donor and streptavidin-APC acceptor). SIRPalpha without biotin incorporation was used as a positive control inhibitor.
# PROTOCOL TABLE (as described by Miller, T. et al. 2019)
# SEQUENCE No. (e.g., 1, 2, 3, etc.); […] (e.g., Cells, Incubation, Reagent, etc.); VALUE and DESCRIPTION.
# 1a. Reagent. 3 uL CD47-His (12.5 nM) and Anti-His Eu Donor reagent (3 nM) added to respective wells in Assay buffer; white/solid bottom high base, med bind 1536-well plates (Greiner 789075)
# 1b. Reagent. 2 uL Assay buffer negative control for background fluorescence
# 2. Reagent. 23 nL library compounds (7-pt, 1:4 intraplate titration series) or DMSO control transferred by Pin Tool
# 3. Centrifuge. Centrifuge plate for 30 s at 1000 RPM
# 4. Incubation.#Incubate reagents at room temperature for 30 min, protected from light
# 5. Reagent. 2 uL SIRPalpha-biotin (100 nM) in Assay buffer
# 6. Incubation.#Incubate reagents at room temperature for 30 min, protected from light
# 7. Reagent. 1 uL SAV-APC (26 nM) acceptor reagent added to respective wells
# 8. Centrifuge. Centrifuge plate for 30 s at 1000 RPM
# 9. Incubation. Incubate reagents at room temperature for 30 min, protected from light
# 10. Detector. Measure Top TR-FRET on EnVision (Eu/APC filter set); calculate ratio Ch1/Ch2
# 1. Assay buffer composition.#Phosphate buffered saline (PBS; 10 mM Phosphate, 137 mM NaCl, and 2.7 mM KCl; pH 7.4), 0.05% IGEPAL CA-630
# 2. 23nL of […] library compounds (7 plates) or DMSO vehicle control transferred to 9 Greiner white/solid bottom high base, TC plates in 7 interplate 1:5 titrations (see Yasgar, A. et al. 2008) with Pintool. Two of the 9 plates are DMSO-only in compound field at beginning and end of compound library-treated plates.
# 10. Detector settings#Mirror = LANCE/DELFIA Dual Enh; Ex. Filter = UV2[TRF] 320; Em. Filter = APC 665; 2nd Em. Filter = Europium 615; Measurement h = 6.5; Ex. light (%) = 100; Delay = 60 us; Window t = 100 us; No. Seq. windows = 1; Time between flashes = 2000us; No. of flashes = 100; No. of flashes for 2nd detector = 100; Calculation: "Ratio Ch1/Ch2"
row,SMILES,Potency
1,O=C(O)CC1CCCc2ccccc2C1O (stereo not given),inactive
2,O=S(=O)(c1cccc2c(I)cccc12)N1CCCNCC1,inactive
3,O=[N+]([O-])c1ccc(CNc2nc(NCc3cccc(C(F)(F)F)c3)nc3nc[nH]c23)cc1,inactive
4,Cn1cc(C2=C(c3ccc(Cl)cc3Cl)C(=O)NC2=O)c2ccccc21,inactive
5,Cc1ccc(O)c(N=Nc2ccccc2)n1,inactive
6,Oc1ccc(C2CNCc3sccc32)cc1O (stereo not given),inactive
7,NCCCCCCCCCCN,inactive
8,Cc1ccc(S(=O)(=O)/C=C/C#N)cc1,inactive
9,COCCOc1cc2nc[nH]c(=O)c2cc1OCCOC,inactive
10,CCCCCCCCCCCCCCCCCCN(CCCCCCCCCCCCCCCCCC)CCCN(CCO)CCO,inactive
11,OC[C@H]1O[C@@H](n2cnc3c(NC4CCCCC4)ncnc32)[C@H](O)[C@@H]1O,inactive
12,Cn1c(=O)c(-c2c(Cl)cccc2Cl)cc2cnc(Nc3ccc(N4CCOCC4)cc3)nc21,inactive
13,Nc1nc(Cl)nc2c1ncn2[C@@H]1O[C@H](CO)[C@@H](O)[C@H]1O,inactive
14,Brc1cc2c(cc1[C@H]1Nc3ccccc3[C@H]3C=CC[C@H]31)OCO2,inactive
15,NC(CCCP(=O)(O)O)C(=O)O (stereo not given),inactive
16,C[N+]1(C)C2CC(OC(=O)[C@H](CO)c3ccccc3)CC1C1OC12 (stereo not given in full),inactive
17,CCCC(CCC)C(=O)OC1CC2CCC(C1)[N+]2(C)C (stereo not given),inactive
18,O=C1C(SCCO)=C(SCCO)C(=O)c2ccccc21,inactive
19,CN(C)c1nc(N)c(C(=O)N=C(N)N)nc1Cl,inactive
20,O=C(/C=C/c1ccc(O)cc1)c1ccc(O)cc1O,inactive

row,SMILES,Potency
1,C[N+](C)(C)CCOP(=O)(O)OP(=O)([O-])OC[C@H]1O[C@@H](n2ccc(N)nc2=O)[C@H](O)[C@@H]1O,inactive
2,NCCCS(=O)(=O)O,inactive
3,Cc1cc2c(cc1Cl)N(C(=O)Nc1ccc(Oc3cccnc3C)nc1)CC2,inactive
4,CC(C)(C=O)Cc1cc(C(C)(C)C)c(O)c(C(C)(C)C)c1,inactive
5,Brc1c(Br)c(Br)c2n[nH]nc2c1Br,inactive
6,O=Nc1ccc2oc(=O)ccc2c1,inactive
7,CCCCCCCCCCCCCCCC(=O)OC(CC(=O)O)C[N+](C)(C)C (stereo not given),inactive
8,O=C(O)c1cc([N+](=O)[O-])ccc1NCCCc1ccccc1,inactive
9,O=C(O)CC[C@@H](C(=O)O)N1C(=O)c2ccccc2C1=O,inactive
10,O=C(c1cc(O)c(O)c([N+](=O)[O-])c1)c1ccccc1F,inactive
11,NCC1OC(O[C@H]2[C@H](O)[C@@H](OC3C(O)C(N)CC(N)C3OC3OC(CO)C(O)C(O)C3N)O[C@@H]2CO)C(N)C(O)C1O (stereo not given in full),inactive
12,Cn1ncc(S(=O)(=O)Cc2ccccc2)c(Br)c1=O,inactive
13,NS(=O)(=O)c1ccc(-n2nc(C(F)(F)F)cc2-c2ccc(Cl)cc2)cc1,inactive
14,CN1CC(=O)N/C1=N/C(=O)Nc1cccc(Cl)c1,inactive
15,O=C1NC(O)=NC1(c1ccccc1)c1ccccc1,inactive
16,COc1cccc(OC)c1OCCNCC1COc2ccccc2O1 (stereo not given),inactive
17,COc1cc(SC)ccc1C(=O)N1CCC(Cc2ccccc2)CC1,inactive
18,CC1(C)CCC=[N+]1[O-],inactive
19,Oc1cc2c(cc1O)CN(C(=S)NCCc1ccc(Cl)cc1)CCC2,inactive
20,COc1cccc(C(=O)NCCN2CCN(c3ccc(Cl)cc3)CC2)c1,inactive
